Assay outcomes from PubChem BioAssay.
Pf Dd2 inh = P. falciparum Dd2 growth inhibitors, primary screen, SYBR Green fluorescence, single dose replicates | 72 h; hits give low values | activity change, % at 10 µM | 94,000 compounds, 2.3% hits; in the data active means activity change below about -80%; inconclusive means no clear call, values can overlap the other calls
C diff HTS = C. difficile growth inhibitors, primary screen, HTS; Clostridium difficile clinical isolate growth, OD600, 24 h; hits give low values; growth activity, negative = inhibition, % at 16 µg/mL (by protocol); 86,000 compounds, 0.25% hits; AID 1259249, 2017;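 active means mean growth activity at or below -80% and every replicate also at or below -80%; inconclusive means mean at or below -80% but some replicate above -80%; inactive means mean growth activity above -80%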
Hits are given with their value; ! = not confirmed by another sample. Shown are actives, neighbours in structure and some others; about 2.3% of the full set was active somewhere.

Screening Cc1ccc(S(=O)(=O)N(C)C[C@@H]2OCCCC[C@@H](C)Oc3ccc(NC(=O)Nc4ccc5c(c4)OCO5)cc3C(=O)N([C@@H](C)CO)C[C@@H]2C)cc1 returned Pf Dd2 inh -83.
Cc1cccc(-c2ccc([C@H]3[C@@H](CO)N4CCCCN(S(=O)(=O)c5cccc(C)c5)C[C@H]34)cc2)c1 was read as Pf Dd2 inh -85 and C diff HTS inactive.
For OC[C@@H]1Nc2ccc(-c3ccccc3)cc2[C@@H]2[C@H]1CCN2Cc1ccccc1F the results were Pf Dd2 inh inactive and C diff HTS inactive.
Screening O=C(Nc1ccccc1F)N1CCCCN2[C@@H](CO)[C@@H](c3ccc(/C=C/c4ccccc4)cc3)[C@@H]2C1 returned Pf Dd2 inh inactive and C diff HTS -96.
For C[C@H](CO)N1C[C@H](C)[C@H](CN(C)S(=O)(=O)c2ccc(Cl)cc2)Oc2c(NC(=O)Nc3ccc(C(F)(F)F)cc3)cccc2C1=O the results were Pf Dd2 inh inactive.
Screening Cc1ccc(S(=O)(=O)Nc2ccc3c(c2)C(=O)N([C@H](C)CO)C[C@H](C)[C@H](CN(C)S(=O)(=O)c2ccc(C)cc2)OCCCC[C@H](C)O3)cc1 returned Pf Dd2 inh inactive.
For C[C@@H]1CCCCO[C@H](CN(C)Cc2ccc(Cl)c(Cl)c2)[C@@H](C)CN([C@H](C)CO)C(=O)c2cc(NC(=O)Nc3ccc(F)cc3)ccc2O1 the results were Pf Dd2 inh inactive.
Screening OC[C@@H]1Nc2ccc(-c3cccc(F)c3)cc2[C@@H]2[C@H]1CCN2Cc1ccncc1 returned Pf Dd2 inh -92 and C diff HTS inactive.
For CN(C)C(=O)c1ccc(-c2ccc(C3[C@H]4CNC[C@@H]3N4C(=O)Nc3cccc(Cl)c3)cc2)cc1 (stereo not given in full) the results were Pf Dd2 inh inactive and C diff HTS inactive.
For CC(C)NC(=O)Nc1ccc2c(c1)C(=O)N([C@@H](C)CO)C[C@H](C)[C@@H](CN(C)Cc1ccc(Cl)c(Cl)c1)OCCCC[C@H](C)O2 the results were C diff HTS inactive.
`COc1ccc(S(=O)(=O)N(C)C[C@H]2OCCCC[C@H](C)Oc3ccc(NS(=O)(=O)c4ccc(C)cc4)cc3C(=O)N([C@H](C)CO)C[C@H]2C)cc1` gave Pf Dd2 inh -83 and C diff HTS inactive.
`C[C@@H]1CCCCO[C@H](CN(C)C(=O)Nc2cccc3ccccc23)[C@@H](C)CN([C@H](C)CO)C(=O)c2cc(NC(=O)Nc3ccc(F)cc3)ccc2O1` gave Pf Dd2 inh inactive and C diff HTS inactive.
`O=C(Nc1cccc(Cl)c1)N1[C@@H]2CNC[C@H]1C2c1ccc(/C=C/c2ccccc2)cc1` (stereo not given in full) gave Pf Dd2 inh inactive and C diff HTS -95!.
`C[C@@H]1CN([C@H](C)CO)C(=O)c2cc(NC(=O)Nc3ccc4c(c3)OCO4)ccc2O[C@@H](C)CCCCO[C@H]1CN(C)S(=O)(=O)c1ccc(Cl)cc1` gave Pf Dd2 inh inactive and C diff HTS inactive.
For C[C@H]1CN([C@@H](C)CO)C(=O)c2cc(C#CCc3ccccc3)cnc2O[C@H]1CN(C)CC1CC1 the results were Pf Dd2 inh inactive.
Cc1noc(C)c1NC(=O)N(C)C[C@@H]1Oc2ccc(NC(=O)C3CCCCC3)cc2CC(=O)N([C@@H](C)CO)C[C@@H]1C was read as Pf Dd2 inh inactive and C diff HTS inactive.
Screening C[C@@H]1CN([C@@H](C)CO)C(=O)c2cc(NC(=O)Nc3ccc(F)cc3)ccc2O[C@@H](C)CCCCO[C@@H]1CN(C)Cc1ccc2c(c1)OCO2 returned Pf Dd2 inh -83 and C diff HTS inactive.
For COc1ccc2c3c(n(C)c2c1)[C@@H](CO)N(C(=O)Nc1ccc(F)cc1)CC31CCN(C(=O)c2ccccc2F)CC1 the results were Pf Dd2 inh -84.5 and C diff HTS inactive.
For COc1ccc(NC(=O)Nc2ccc3c(c2)C(=O)N([C@H](C)CO)C[C@@H](C)[C@H](CN(C)S(=O)(=O)c2ccc(OC)cc2)O3)cc1 the results were Pf Dd2 inh inactive and C diff HTS inactive.
Screening C[C@@H]1CN([C@H](C)CO)C(=O)c2cc(NC(=O)Nc3ccccc3)ccc2O[C@@H](C)CCCCO[C@H]1CN(C)Cc1ccc(Cl)c(Cl)c1 returned Pf Dd2 inh -86 and C diff HTS inactive.
Screening C[C@H](CO)N1C[C@H](C)[C@H](CN(C)C(=O)Cc2ccncc2)Oc2cc(C#CC3CCCCC3)ccc2S1(=O)=O returned Pf Dd2 inh -86.
Cc1noc(C)c1S(=O)(=O)Nc1ccc2c(c1)C(=O)N([C@@H](C)CO)C[C@@H](C)[C@@H](CN(C)C(=O)Nc1ccc3c(c1)OCO3)O2 was read as Pf Dd2 inh inactive.
For O=C(Nc1ccc(F)cc1)N1[C@H](CO)[C@@H]2c3ccccc3NC[C@@H]21 the results were Pf Dd2 inh inactive and C diff HTS inactive.
`COc1ccc(NC(=O)N2[C@@H]3CNC[C@H]2C3c2ccc(-c3cccc(OC)c3)cc2)cc1` (stereo not given in full) gave Pf Dd2 inh inactive and C diff HTS inactive.
`O=C(Nc1ccc(F)cc1)N1C[C@@H]2N[C@H](C1)C2c1ccc(-c2cccnc2)cc1` (stereo not given in full) gave Pf Dd2 inh inactive and C diff HTS inactive.
Screening COc1ccc(NC(=O)N(C)C[C@H]2OCCCC[C@H](C)Oc3ccc(NC(=O)Nc4ccc(F)cc4)cc3C(=O)N([C@@H](C)CO)C[C@@H]2C)cc1 returned Pf Dd2 inh inactive and C diff HTS inactive.
Screening CNC[C@H]1Oc2cc(C#Cc3cccc(OC)c3)ccc2S(=O)(=O)N([C@@H](C)CO)C[C@@H]1C returned Pf Dd2 inh inactive and C diff HTS inactive.
C[C@H](CO)N1C[C@H](C)[C@H](CN(C)S(=O)(=O)c2ccc(Cl)cc2)Oc2ccc(NC(=O)CCCCCC(=O)Nc3ccccc3N)cc2CC1=O was read as Pf Dd2 inh -91.
For COc1ccc(C#Cc2ccc3c(c2)O[C@H](CN(C)C(=O)Nc2cccc(OC)c2)[C@@H](C)CN([C@@H](C)CO)S3(=O)=O)cc1 the results were Pf Dd2 inh -85.2.
Cc1ccc(S(=O)(=O)N(C)C[C@@H]2OCCCC[C@H](C)Oc3ccc(NC(=O)Nc4ccccc4)cc3C(=O)N([C@@H](C)CO)C[C@H]2C)cc1 was read as Pf Dd2 inh -92 and C diff HTS inactive.
Screening Cc1cccc(S(=O)(=O)N[C@@H]2CC[C@H](CCNC(=O)c3cnccn3)O[C@H]2CO)c1 returned Pf Dd2 inh inactive.
Cc1noc(C)c1NC(=O)N(C)C[C@@H]1Oc2ccc(NC(=O)C3CC3)cc2C(=O)N([C@@H](C)CO)C[C@@H]1C was read as Pf Dd2 inh inactive and C diff HTS inactive.
